Molecules are shown by their SMILES. Screen size: about 67,000 compounds; about 300 (0.45%) showed an effect of 50% or more. For the sample, strong results were picked, then their nearest neighbours and some compounds at random.

For the assay, the target named is Polyketide synthase Pks13 (Mycobacterium tuberculosis (strain ATCC 25618 / H37Rv)) (UniProt I6X8D2). Put plainly: Mycobacterium tuberculosis Polyketide synthase 13 Thioesterase (PKS13). In kind it is functional. On the set-up: scale not given: in the data most compounds retested in dose-response had high values. Particulars: 30 µM.
Sequence of Polyketide synthase Pks13 (Mycobacterium tuberculosis (strain ATCC 25618 / H37Rv)) (I6X8D2 whole entry): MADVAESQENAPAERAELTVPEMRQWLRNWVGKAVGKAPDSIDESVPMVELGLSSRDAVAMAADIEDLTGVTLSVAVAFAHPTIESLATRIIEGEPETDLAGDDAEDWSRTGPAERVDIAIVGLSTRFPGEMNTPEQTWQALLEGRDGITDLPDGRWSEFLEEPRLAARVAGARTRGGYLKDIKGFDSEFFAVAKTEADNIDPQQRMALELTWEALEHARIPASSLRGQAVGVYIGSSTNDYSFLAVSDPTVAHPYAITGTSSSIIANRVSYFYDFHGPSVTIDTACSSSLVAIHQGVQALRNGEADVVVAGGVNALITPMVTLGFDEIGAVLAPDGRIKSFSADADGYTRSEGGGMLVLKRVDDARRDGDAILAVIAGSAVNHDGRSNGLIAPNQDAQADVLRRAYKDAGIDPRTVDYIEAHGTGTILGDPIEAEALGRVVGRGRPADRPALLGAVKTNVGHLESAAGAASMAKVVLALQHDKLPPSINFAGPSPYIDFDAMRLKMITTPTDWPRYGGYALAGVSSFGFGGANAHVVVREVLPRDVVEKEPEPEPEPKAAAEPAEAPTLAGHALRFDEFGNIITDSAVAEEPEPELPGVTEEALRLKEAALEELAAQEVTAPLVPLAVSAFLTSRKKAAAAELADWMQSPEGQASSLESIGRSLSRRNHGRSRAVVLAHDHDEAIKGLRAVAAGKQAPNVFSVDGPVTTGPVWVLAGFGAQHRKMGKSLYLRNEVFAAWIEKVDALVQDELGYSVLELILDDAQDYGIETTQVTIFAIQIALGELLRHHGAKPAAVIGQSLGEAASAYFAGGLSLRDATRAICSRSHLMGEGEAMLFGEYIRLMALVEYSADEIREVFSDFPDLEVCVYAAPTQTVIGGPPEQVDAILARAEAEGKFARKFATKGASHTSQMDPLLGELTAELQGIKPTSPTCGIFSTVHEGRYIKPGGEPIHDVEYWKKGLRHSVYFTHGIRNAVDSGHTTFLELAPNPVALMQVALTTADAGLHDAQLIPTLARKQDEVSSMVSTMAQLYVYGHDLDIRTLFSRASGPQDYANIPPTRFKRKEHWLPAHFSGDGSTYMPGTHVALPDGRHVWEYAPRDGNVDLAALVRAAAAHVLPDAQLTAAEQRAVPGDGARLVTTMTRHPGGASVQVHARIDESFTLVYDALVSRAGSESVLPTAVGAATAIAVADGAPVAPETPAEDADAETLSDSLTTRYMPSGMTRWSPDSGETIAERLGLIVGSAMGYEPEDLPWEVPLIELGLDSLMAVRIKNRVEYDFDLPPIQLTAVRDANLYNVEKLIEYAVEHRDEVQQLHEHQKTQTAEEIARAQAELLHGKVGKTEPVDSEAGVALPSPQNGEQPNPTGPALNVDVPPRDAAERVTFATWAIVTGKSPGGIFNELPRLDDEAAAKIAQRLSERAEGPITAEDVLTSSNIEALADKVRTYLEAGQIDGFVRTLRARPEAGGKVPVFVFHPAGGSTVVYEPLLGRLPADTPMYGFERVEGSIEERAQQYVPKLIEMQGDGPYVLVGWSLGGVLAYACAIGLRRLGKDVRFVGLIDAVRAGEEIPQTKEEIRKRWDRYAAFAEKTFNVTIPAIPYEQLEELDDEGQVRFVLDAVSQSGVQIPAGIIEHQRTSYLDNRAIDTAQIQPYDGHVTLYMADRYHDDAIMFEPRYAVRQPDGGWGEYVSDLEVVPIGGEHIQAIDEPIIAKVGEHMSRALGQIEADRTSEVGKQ
Take `Cc1cc(C)n(-c2cncc(NCCNC(=O)C3CCCC3)n2)n1`: the Percent Effect was 40.3%.
For `O=C(O)[C@]12CCCN(Cc3cccnc3)[C@@H]1CCN(c1cnccn1)C2` the value was 10.4%.
Take `COCCN1CC(=O)N2CC[C@@H](O)C[C@H]2C1=O`: the Percent Effect was 7.83%.
For `O=C(Nc1cccnc1)[C@H]1CN(C2CCCC2)C[C@H]2OCC[C@@H]12` the value was -36.1%.
To `O=C(O)c1c(-c2cncnc2)ncc2c1CCN(CC1CCOC1)C2` (stereo not given) belongs -5.14%.
As for `CS(=O)(=O)CC(=O)N1C[C@H]2CCC[C@@]2(COCc2ccncc2)C1`, the Percent Effect is -8.5%.
On to `CN1CCCN(c2nccc(-c3c[nH]c4ccc(Br)cc34)n2)CC1`, for which the Percent Effect was -2.62%.
As for `Cn1cc(Br)c(C(=O)NCCn2cc(Br)cn2)n1`, the Percent Effect was determined as -18.6%.
For `O=C(CSc1ccccn1)N1C[C@H]2CC[C@@H]1CN(Cc1cscn1)C2` the value was -9.36%; for `CC(C)NC(=O)c1cc2c(nc1N(C)C)CCN(S(=O)(=O)C1CC1)CC2`, 33.7%; for `CCOc1ccc2nc(CN3CCC(CNC(C)=O)C3)ccc2c1` (stereo not given), -18.1%.
For `CCN(CCC(F)(F)F)C(=O)Nc1cccc(N2CCOCC2)c1` the value was -2.57%; for `Cc1cccc(N2CC[C@@H]3CN(C(=O)c4ccco4)CCO[C@@H]3C2)n1`, -34.3%.
To `Cc1ncc2c(n1)CN(CCCc1nc3ccccc3o1)CC2` belongs 94.6%; to `CCN1C[C@H]2CCN(C(=O)C3CCCO3)CC[C@H]2S1(=O)=O` (stereo not given in full), -20.2%; to `CNC(=O)CN1CC[C@H]2CN(C(=O)c3cccc(C)c3)C[C@H]2C1`, -11%.
With `CCOC(=O)CNC(=O)NCc1cc(C)n(-c2ccccc2OC)c1C`, the Percent Effect stood at 50%.
`CNC(=O)N1C[C@H]2CC[C@@]3(N=C(c4ccccc4)NC3=O)[C@H]2C1`: the Percent Effect was -17.2%.
Consider `O=C(c1cscn1)N1CC[C@H]2[C@@H]1CCC(=O)N2c1ccccc1`, for which the Percent Effect was -9.46%.
Consider `O=C(N[C@H]1CN[C@H]2CCCO[C@H]21)c1ccno1`, for which the Percent Effect turned out to be -17%.
As to `Cc1cc(CN2C[C@H]3CCC[C@@]3(COCc3csc(C)n3)C2)no1`, the Percent Effect is -42.7%.
For the compound `Cc1nc(CN2C(=O)CC[C@@H]3[C@H]2CCN3C(=O)C2CCOCC2)cs1`, the Percent Effect was -22.6%.
For the compound `c1cncc(CO[C@H]2CC[C@H]3[C@@H]2OCCN3C2CCOCC2)c1`, the Percent Effect came to 2.72%.
Turning to `CS(=O)(=O)N1CCN2C(=O)N(C3CCCCC3)C[C@H]2C1`, the Percent Effect stood at 3.48%.
To `CCn1nc(C)cc1C(=O)N1C[C@@H]2C[C@@H](c3nnc(C)[nH]3)O[C@@H]2C1` belongs -31.5%.
As to `Cc1nc2c(Nc3ccc(C#N)cc3)nc(N)nc2n1C`, the Percent Effect is 18.1%.
Consider `CS(=O)(=O)N1CCO[C@@H]2CN(C(=O)C3CCOC3)CC[C@@H]2C1` (stereo not given in full), for which the Percent Effect was -9.9%.
Turning to `Cn1cc(-c2cc(C(F)F)n3nc(CCC(=O)O)nc3n2)cn1`, the Percent Effect was found to be 51.2%.
With `COc1ccc(CCNC(=O)C(C)Nc2cccc(C)c2C)cc1` (stereo not given), the Percent Effect was 10.4%.
Regarding `CSc1ccccc1CN1C[C@H]2C(=O)N(CC3CC3)C[C@@]2(C(=O)O)C1`, the Percent Effect was -23%.
To `O=C([C@@H]1COC[C@H]2CN(CC3CCCC3)C[C@H]21)N1CCOCC1` belongs -31.7%; to `CCOCc1ccc(CNc2cncc(-n3cccn3)n2)cc1`, -10.5%; to `Cc1cnc(N2CCN(C)CC2)nc1-c1ccnn1C`, 4.24%.
Consider `Cc1nc(C)n(C2CCCN(C(=O)c3nc(C)n4ccccc34)C2)n1` (stereo not given), for which the Percent Effect was 93.6%.
For `O=C(c1cccnc1)N1CCN2C(=O)N(Cc3ccc(F)cc3)C[C@H]2C1` the value was 2.86%; for `O=C(c1cccc(F)c1)N1CC[C@H]2[C@H]1CCN2CC1CCOCC1`, -17.7%; for `c1cnc(N2CCO[C@H]3CN(CC4CCOC4)C[C@H]32)cn1` (stereo not given in full), -2.77%.
Consider `Cc1cccc(-c2ccc(C(=O)NCC(C)(C)C(N)=O)c(=O)[nH]2)c1`, for which the Percent Effect came to 57.5%.
For the compound `COC(=O)c1sc2cccc(F)c2c1CNC(=O)C1CCOC1` (stereo not given), the Percent Effect was 68.2%.
Turning to `Cn1cc(-c2ncc3c(c2C(=O)O)CCN(CC2CC2)C3)cn1`, the Percent Effect was -9.1%.
To `CN(C)S(=O)(=O)c1ccc(-c2nc(C#N)c(NC3CC3)o2)o1` belongs 73.3%.
For `O[C@]12CCNC[C@H]1CN(c1nccc3ccccc13)CC2` the value was -2.31%; for `COc1cccc(CN2CCC3(CC2)CCN(c2ncc(C)cn2)C3)c1`, -24.2%.
In the case of `CN(C)c1ncc2c(n1)C1(CCN(Cc3cccnc3)C1)COC2` (stereo not given), the Percent Effect was -30.2%.
For `Cc1cc(NCc2cccc(C#N)c2)ccc1C(N)=O` the value was -10.5%; for `CO[C@@H]1CC[C@@H](N(C)C(=O)c2cn3cc(C)ccc3n2)[C@H]1O`, -0.591%; for `COCCc1noc(-c2cn(Cc3ccc(OC)cc3)nn2)n1`, -2.84%.
Regarding `CN1CCc2ccc(NCc3cscn3)cc2C1=O`, the Percent Effect is -2.18%.
`c1ccc(CO[C@@H]2C[C@H]3CN(c4ncccn4)CCN3C2)nc1`: the Percent Effect came to -22%.
Take `CCc1cnc(N2CC[C@H]3[C@@H]2CCC(=O)N3CC2CCOCC2)nc1`: the Percent Effect was found to be 88.2%.
Turning to `COc1cccc(-c2cc(NCCN(C)C)nc3[nH]ccc23)n1`, the Percent Effect is 7.82%.
As to `COc1cnc(N2CCN(C)CC2)nc1-c1ccnn1C`, the Percent Effect came to 68%.
For `CC[C@H](C)[C@H](N)C(=O)Nc1nc(-c2cnc(N3CCOCC3)nc2)cs1`, the Percent Effect turned out to be 36.7%.
To `Cc1ccc(C(=O)N(C)Cc2cc(C)on2)cn1` belongs 143%; to `CC1(C)OCC(CNC(=O)c2cnn(-c3ccc(Cl)cc3)c2N)O1` (stereo not given), -15.3%; to `CCN1CCC(CNCc2c[nH]nc2C(C)(C)C)C1` (stereo not given), -27.2%.
To `CNC(=O)[C@H]1C[C@@H]2CN(Cc3csc(C)n3)C[C@@H]2N1S(C)(=O)=O` belongs -33.5%; to `COc1cccc(C(O)CN2CCN(c3cccc(C)c3)CC2)c1` (stereo not given), 0.857%; to `Cc1nc2c(cc1C(=O)O)CCN(CC1CC1)CC2`, -19.8%.
As to `Cc1cc(N2CCN(C(=O)[C@@H]3C[C@@H]4C=C[C@H]3C4)CC2)cc(C)n1`, the Percent Effect is -10.7%.
To `CCN1C(=O)C[C@@H]2[C@@H]1CCN2S(=O)(=O)c1ccc(OC)cc1` belongs -42.1%; to `N#Cc1c(C2CC2)cc(-c2ccc(O)cc2)nc1N`, 44.4%; to `CCC(=O)NCC(=O)NCC(C)(C)c1cccc(Br)c1`, 50.4%.
To `Cc1cccc(CN2C(=O)C[C@H]3[C@@H]2CCN3Cc2ccco2)n1` belongs -23.1%; to `O=C(CCn1cncn1)N1C[C@H]2CC[C@@H]1CN(Cc1ccncc1)C2`, 0.614%; to `O=C(c1ccnnc1)N1CCN2C[C@H](Oc3cccnc3)C[C@H]2C1`, -17.2%.
To `CC(=O)NC(C)C(=O)Nc1ccc(OCc2cccc(F)c2)cc1C` (stereo not given) belongs -35.8%; to `O=C(Nc1cccnc1)[C@@H]1COC[C@H]2CN(C3CCCC3)C[C@H]21`, -9.56%.
On to `O=C(c1ccco1)N1CC[C@@H]2O[C@H](COCCN3CCCC3)CC[C@@H]21`, for which the Percent Effect is -19.5%.
In the case of `COCc1noc(-c2ccc(N(C)Cc3ccc(C)o3)nc2)n1`, the Percent Effect is 69.6%.

The values above are taken from ChEMBL document CHEMBL3988442, “University of Dundee, Small-Polar-MMV Screening Library” (2021).
